# C8 TRAIL sens: sensitizes caspase-8 expressing cells to TRAIL. NB7+C8 cells + TRAIL, ATPlite viability luminescence. AID 624354. inhibition (viability loss, TRAIL sensitization), % at 10 µM. 1% of 360,000 active;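 active means compounds causing at least 50% loss of cell viability in the single-dose screen, relative to plate controls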
# CF NFkB inh: cystic fibrosis NF-kB activation inhibition | KKLEB NF-kB-GFP reporter, PAF-induced, GFP fluorescence overnight | 0.86% of 360,000 active | inhibition, % at 5 µM;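 active means at least 50% inhibition at 5 µM, scaled per plate between neutral and stimulator controls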;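 further: PAF is a Pseudomonas aeruginosa culture filtrate used as stimulus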
# Peg3 promoter: Peg3 promoter activity inhibition. HeLa PEG-Prom luciferase reporter, luminescence, overnight. inhibition, % at 20 µM. 1.7% of 360,000 active. AID 588405;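 active means inhibition of at least 50% at 20 µM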
# HIF-2a block: blocks HIF-2a reporter activity; 786-0 RCC cells HIF-2a reporter, luciferase luminescence, overnight; AID 624352; inhibition, % at 18.8 µM; 0.72% of 360,000 active;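 active means inhibition of the luminescence signal of 40% or more relative to plate controls, in a single-dose primary screen at 18.75 µM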
# PPC-1+TRAIL kill: compounds killing PPC-1 cancer cells with TRAIL present (potentiator screen, no TRAIL-free arm); PPC-1 cells + TRAIL, ATPLite viability luminescence; 0.41% of 220,000 active; cell killing (% activity), % at 4 µM or 5 µM;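 active means cell killing above 50% in the first pass at 4 µM, then a duplicate retest at 5 µM averaging 50% or more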
# KKLEB tox: counter-screen for CF NF-kB inhibitors: cytotoxicity; 0.36% of 360,000 active; activity change (cytotoxicity), % at 5 µM; AID 602141; KKLEB CF airway cells viability, ATPlite luminescence, overnight; active compounds read low; cells stimulated with P. aeruginosa culture filtrate;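 active means corrected activity change at or below -50% at 5 µM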
# Numbers stand for hits; n = inactive; x = not tested or not shown. Sampled rows, rich in hits. Any-hit rate of the full collection: about 3.1%.
SMILES,C8 TRAIL sens,CF NFkB inh,Peg3 promoter,HIF-2a block,PPC-1+TRAIL kill,KKLEB tox
COc1ccc(NS(=O)(=O)c2cccc(C(=O)O)c2)cc1S(=O)(=O)N1CCCCC1,n,n,n,n,x,n
O=S(=O)(c1ccc(Br)cc1)N1CCN(c2ccc3nnc(-c4ccccc4)n3n2)CC1,51,n,n,n,n,n
O=C(NCC1CCCN(Cc2ccc3nonc3c2)C1)c1cccc(C(F)(F)F)c1 (stereo not drawn),n,n,51,n,x,n
CC1(C(=O)O)CCCN1C(=O)c1cccc(OC(F)(F)F)c1 (stereo not drawn),n,n,n,n,x,n
Cc1ccc(OCCC(=O)OCC(=O)Nc2c(C)nn(-c3ccccc3)c2C)cc1,n,n,n,n,x,n
COc1ccc(NC(=O)c2ccc3c(c2)OCCO3)cc1OC,52.2,n,n,n,x,n
COc1ccc(CC(=O)OCC(=O)Nc2c(C)n(C)n(-c3ccccc3)c2=O)cc1OC,n,n,n,n,x,n
CSc1ccc(/C=C(/NC(=O)c2ccco2)C(=O)N2CCCCC2)cc1,n,n,n,n,x,n
O=C(CSc1n[nH]c(-c2ccccn2)n1)Nc1ccc(Cl)cc1,n,n,53.5,n,x,n
Cc1ccc2nsnc2c1NC(=O)c1ccc(-c2cc(Cl)ccc2Cl)o1,n,n,101,n,n,n
CCc1ccc(C2C(C#N)=C(N)Oc3cc(N)ccc32)cc1 (stereo not drawn),n,n,50.4,n,x,n
CCCCCCc1cc2cc(C(=O)Nc3ccccc3)c(=O)oc2cc1O,60.3,78.8,n,n,n,-83.0
COc1cc2ccccc2cc1C(=O)Nc1ccc(N2CCN(C)CC2)cc1,n,n,n,n,n,n
CC(OC(=O)C1=Cc2ccccc2OC1)C(=O)NCC1CCCO1 (stereo not drawn),n,n,n,n,x,n
Cc1ccc(-n2[nH]c(C)c(C=Nc3ccc4[nH]c(=O)[nH]c4c3)c2=O)cc1C,51,n,n,n,n,n
CCOC(=O)c1cc(-c2ccccc2)n(Cc2cc(CC)no2)n1,n,n,n,n,x,n
CN1CCN(C(=O)C2=NOC3(C2)C(=O)Nc2ccccc23)CC1 (stereo not drawn),52,x,x,n,x,x
O=C(c1ccc(F)cc1)c1cnc(Nc2ccccc2)s1,61,n,n,n,n,n
CC[C@]12c3[nH]c4ccc(Cl)cc4c3CCN1C(=O)[C@@H](CC(=O)NC/C=C(\C)CCC=C(C)C)C[C@@H]2C(=O)N1CCN(C(=O)C2CC2)CC1,n,n,60.0,n,x,n
COc1ccc2nc(NC(=O)c3cnccn3)sc2c1,53,n,n,n,n,n
CCOC(=O)c1csc(NC(=O)c2ccc3c(c2)OCCO3)n1,n,n,n,n,x,n
O=C1CN(C(=O)CNC(=O)c2ccc(Cl)cc2Cl)CCN1,n,n,n,n,x,n
CCOc1ccc2nc(NC(=O)c3ccco3)sc2c1,60.5,n,n,n,x,n
Cc1cn([C@H]2C[C@H](O)[C@@H](CNCc3ccc(CN(C)S(C)(=O)=O)o3)O2)c(=O)[nH]c1=O,n,n,n,n,x,n
CC(C)CNS(=O)(=O)c1ccc(Br)cc1N1CCC[C@@H]1CO,n,n,n,n,x,n
SMILES,C8 TRAIL sens,CF NFkB inh,Peg3 promoter,HIF-2a block,PPC-1+TRAIL kill,KKLEB tox
O=C(Nc1ccc(N2CCN(C(=O)c3ccccc3)CC2)c(Cl)c1)c1ccc(Br)o1,n,n,50.0,n,n,n
O=C(N/N=C/c1cc(Br)ccc1O)c1ccccc1Cl,56,n,n,n,n,n
C[C@]12c3[nH]c4ccccc4c3CCN1C(=O)C(CC(=O)NCCCn1ccnc1)C[C@@H]2C(=O)N1CCOCC1 (stereo partly drawn),n,n,n,n,x,n
NS(=O)(=O)c1ccc(NS(=O)(=O)c2ccc(NC(=O)C3CC3)cc2)cc1,n,n,n,n,x,n
CN(C)c1ccc(/C=C/C(=O)c2ccc(O)cc2)cc1,63.0,n,n,n,x,n
O=C1/C(=C/C=C/c2ccccc2)Oc2c1ccc(O)c2CN1CCN(CCO)CC1,n,n,n,n,n,n
COc1cccc(NC(=O)c2ccc3c(c2)OCCO3)c1,86.7,n,n,n,x,n
CCCN(C(=O)CSc1nc2ccccc2n1CC)C1CCS(=O)(=O)C1 (stereo not drawn),n,n,n,n,x,n
CCOc1ccc(C(=O)c2cc([N+](=O)[O-])ccc2N2CCOCC2)cc1,n,55.2,n,n,n,n
CC1(C(=O)Nc2ccc3c(c2)OCCO3)CN(S(C)(=O)=O)CC(=O)N1CCc1ccc(O)cc1 (stereo not drawn),n,x,x,n,x,x
O=C(Nc1cccc(-n2cnnn2)c1)c1ccc(C(F)(F)F)cc1,49,n,n,n,x,n
O=C(Nc1nc2c(F)cccc2s1)c1ccc([N+](=O)[O-])o1,n,n,n,n,x,n
COc1ccc(NC(=O)c2ccc(-c3ccc(-c4noc(C)n4)cc3C)cc2)cc1N1CCN(C)CC1,n,n,64,n,x,n
O=C1Nc2ccccc2N(C(=O)c2c(F)cccc2F)C1c1nc2ccccc2[nH]1 (stereo not drawn),77,x,x,n,x,x
CCCOc1ccc(/C=C2/C(=O)ON=C2C)cc1OCC,n,n,50.4,n,x,n
O=C(NCCCN1CCOCC1)c1cc(-c2cccs2)on1,n,n,n,n,n,n
CCOC(=O)c1nnc(-c2ccc(C)cc2)nc1Sc1ccccc1Cl,n,n,n,n,n,n
COc1ccc(C2=NN(C(=O)CCC(=O)O)C(c3ccccc3F)C2)cc1 (stereo not drawn),n,n,n,n,x,n
Cc1cc(C(=O)N/N=C/c2ccc([N+](=O)[O-])s2)c2ccccc2n1,n,n,n,n,x,n
O=C(Nc1ncc2c(n1)CC(c1ccco1)CC2=O)c1ccccc1 (stereo not drawn),n,n,n,n,58,n
C=CCC[C@H](Cc1ccc(F)cc1)C(=O)OC[C@@H](Cc1c[nH]c2ccccc12)NC(=O)[C@@H](CC=C)CC(=O)N(CCO)Cc1ccccc1,n,n,n,n,x,n
NC(=O)CSc1n[nH]c(=O)n1CCc1ccccc1,n,n,n,n,x,n
CC1CCc2cc(F)ccc2N1C(=O)CCl (stereo not drawn),94.0,n,n,n,n,n
CN(Cc1nccs1)C(=O)C1CCC(=O)N(CCc2ccc(Cl)cc2)C1 (stereo not drawn),n,n,n,n,x,n
O=C(CCCN1C(=O)/C(=C/c2cccs2)SC1=S)Nc1cccc(O)c1,n,n,60.9,n,x,n
CCCC(NCC(O)COc1ccc(-c2ccccc2)cc1)c1ccccc1 (stereo not drawn),n,n,78.8,n,n,n
CC(C)(C)c1ccc2c(c1)OC(C(=O)N/N=C\c1ccc[nH]1)CO2 (stereo not drawn),61,n,n,n,x,n
COC(=O)C1=C(C(=O)OC)[C@@H]2N(Cc3ccccc3)c3ccccc3[C@@]23C[C@@H](C(=O)OC)N(C(=O)COCc2ccccc2)C3=N1,n,n,55,n,n,n
Cc1nnc(NC(=O)CS(=O)(=O)Cc2ccccc2)s1,n,n,n,n,x,n
